Results taken from PubChem BioAssay AID1053127 (Broad Institute, 2014).
Entries with a potency or affinity are not part of this list.

Test: YAP1 overexpression rescue of CTGF inhibition – DLD1 cells, RT-qPCR, cherry-pick, mechanism study for YAP1 pathway inhibitor project, dose response (AID 1053127)
Conditions: DLD1 YAP1-overexpressing, CTGF mRNA qPCR, 24 h; series mostly up to 26 µM; CTGF fold change (delta-delta-Ct), lower = inhibition: at the top concentration;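 active = compounds whose fitted curve of lowered CTGF expression reaches half effect within a set concentration limit; inconclusive = flat moderate drop in CTGF, or unreliable curve fit; inactive = the rest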

CTGF fold change (delta-delta-Ct), lower = inhibition, inactive:
C[C@@H]1CN([C@H](C)CO)C(=O)c2ccccc2-c2ccccc2CO[C@@H]1CN(C)Cc1ccccc1C(F)(F)F 0.88 unspecified
C[C@@H]1CN([C@@H](C)CO)C(=O)c2cccc(NC(=O)c3nc4ccccc4s3)c2O[C@H]1CN(C)C(=O)Nc1ccc2c(c1)OCO2 0.834 unspecified
CO[C@@H]1CN(C)C(=O)c2cc(NS(=O)(=O)c3ccccc3C)ccc2OC[C@@H](C)N(S(=O)(=O)c2ccccc2)C[C@H]1C 1 unspecified
NCC[C@H]1CC[C@@H](NC(=O)NC2CCCCC2)[C@H](CO)O1 1.29 unspecified
C[C@H]1CN([C@@H](C)CO)C(=O)c2cc(C#Cc3ccccc3)cnc2O[C@H]1CN(C)C(=O)c1ccccc1 0.867 unspecified
CN1CCN(C(=O)C[C@@H]2CC[C@H]3[C@@H](COc4ccc(NC(=O)C5CCOCC5)cc4C(=O)N3C)O2)CC1 1.25 unspecified
Cc1cccc(-c2ccc([C@@H]3[C@@H](CO)N4CCCCN(S(=O)(=O)c5ccccc5F)C[C@@H]34)cc2)c1 0.962 unspecified
CCC(=O)N1C[C@H](C)[C@@H](OC)CN(C)C(=O)c2cc(NC(=O)Nc3ccc(Cl)cc3)ccc2OC[C@@H]1C 1.62 unspecified
C[C@H](CO)N1C[C@H](C)[C@@H](CN(C)S(=O)(=O)c2ccc([N+](=O)[O-])cc2)OCc2ccccc2-c2c(n(C)c3ccccc23)C1=O 1.01 unspecified
O=C(Nc1ccccc1)[C@@H]1[C@@H](CO)[C@@H]2Cn3c(cccc3=O)[C@H]1N2C(=O)c1ccc(F)cc1 0.808 unspecified
COc1ccc(NC(=O)N(C)C[C@H]2Oc3c(NC(=O)CCCCCC(=O)Nc4ccccc4N)cccc3C(=O)N([C@H](C)CO)C[C@@H]2C)cc1 1.07 unspecified [at 23.5 µM]
C[C@@H]1CN([C@H](C)CO)C(=O)CCCn2nncc2CO[C@@H]1CN(C)C(=O)c1cc(-c2ccccc2)on1 0.649 unspecified
O=C(c1cccc(F)c1)N1CCCCN2[C@@H](CO)[C@H](c3ccc(C#CC4(O)CCCC4)cc3)[C@@H]2C1 0.713 unspecified
COc1ccc2c3c(n(C)c2c1)[C@@H](CO)N(Cc1ccncc1)CC31CN(C(=O)Nc2cccc(F)c2)C1 1.12 unspecified
CC(C)(C)S(=O)N1Cc2cc(C(=O)NCc3ccc4c(c3)OCO4)nc(-c3cccc(-c4cccc(F)c4)c3)c2[C@@H]1CCO (some centres undefined) 1.09 unspecified
COc1ccc2c3c(n(C)c2c1)[C@H](CO)N(S(C)(=O)=O)CC31CCN(C(=O)Nc2cccc(F)c2)CC1 1.04 unspecified
C[C@H]1CN([C@@H](C)CO)S(=O)(=O)c2ccc(-c3cncnc3)cc2O[C@@H]1CN(C)C(=O)NC1CCCC1 0.826 unspecified
CO[C@H]1CN(C)C(=O)c2cc(NC(=O)Nc3ccccc3F)ccc2OC[C@H](C)N(CCC(F)(F)F)C[C@@H]1C 1.03 unspecified
C[C@H]1CN([C@@H](C)CO)C(=O)c2cccc(NC(=O)c3ccc(-c4nccs4)cc3)c2O[C@@H]1CN(C)C(=O)Nc1ccc(C(F)(F)F)cc1 0.52 unspecified
CCCC#Cc1ccc([C@@H]2[C@@H](C#N)N(C(=O)CN3CCOCC3)[C@H]2CO)cc1 1.04 unspecified [at 23.5 µM]
Cc1ccc(S(=O)(=O)N[C@H]2C=C[C@H](CC(=O)NCc3ccc(Cl)c(Cl)c3)O[C@H]2CO)cc1 0.997 unspecified
C[C@@H]1CN([C@@H](C)CO)C(=O)c2ccccc2-c2ccccc2CO[C@H]1CN(C)C(=O)Nc1ccc(-c2ccccc2)cc1 0.561 unspecified
CN(C)C(=O)c1ccc(-c2cccc(-c3nc(C(=O)NCc4ccccc4)cc4c3[C@@H](CCO)N([S@](=O)C(C)(C)C)C4)c2)cc1 1.52 unspecified
CC(=O)N1CCCCN2[C@@H](CO)[C@H](c3ccc(-c4ccccc4)cc3)[C@@H]2C1 0.666 unspecified
C[C@H]1CC=CC[C@@H](c2ccc(F)cc2)NC(=O)[C@H](Cc2ccccc2)N(C)C(=O)c2ccccc2O1 (mixture of isomers) 0.62 unspecified
Cc1ccc(S(=O)(=O)N2CC[C@@H]3[C@H]2c2cc(-c4cccc(C(=O)N(C)C)c4)ccc2N[C@@H]3CO)cc1 2.06 unspecified [at 23.5 µM]
COc1ccc(CN(C)C[C@H]2Oc3ccc(NC(=O)Nc4ccc5c(c4)OCO5)cc3CC(=O)N([C@@H](C)CO)C[C@H]2C)cc1 0.62 unspecified
C[C@@H]1CN([C@H](C)CO)C(=O)CCCn2nncc2CO[C@@H]1CN(C)Cc1cccc(C(F)(F)F)c1 1.12 unspecified
CCC(=O)N1Cc2cc(C(=O)NCc3cccc(F)c3)nc(-c3cccc(C4=CCCC4)c3)c2[C@H]1CCO 1 unspecified
N#C[C@@H]1[C@H](c2ccc(-c3cccc(F)c3)cc2)[C@H](CO)N1C(=O)NC1CCCC1 1.04 unspecified
O=S(=O)(Cc1ccccc1)N1CC2(C1)[C@H](c1ccccc1)[C@H](CO)N2CC1CCCC1 0.631 unspecified
COc1ccc(NC(=O)N2CCCCN3[C@@H](CO)[C@H](c4ccc(-c5ccccc5F)cc4)[C@@H]3C2)cc1 1.16 unspecified
Cc1ccc(S(=O)(=O)Nc2ccc3c(c2)CC(=O)N([C@H](C)CO)C[C@@H](C)[C@@H](CN(C)S(=O)(=O)c2ccccc2)O3)cc1 0.863 unspecified
C[C@@H]1CN([C@@H](C)CO)C(=O)Cc2cc(NC(=O)C3CCCCC3)ccc2O[C@@H]1CN(C)Cc1ccc(Cl)c(Cl)c1 1.43 unspecified [at 23.5 µM]
C[C@H]1CN([C@@H](C)CO)C(=O)c2cccc(NC(=O)c3nc4ccccc4s3)c2O[C@@H]1CN(C)C(=O)Nc1ccc2c(c1)OCO2 0.677 unspecified
C[C@@H]1CN([C@H](C)CO)C(=O)c2c(c3ccccc3n2C)-c2ccccc2CO[C@@H]1CN(C)Cc1cccc(C(F)(F)F)c1 0.675 unspecified [at 23.5 µM]
C[C@@H]1CC=CC[C@@H](c2cccc(Cl)c2)NC(=O)[C@H](Cc2ccccc2)N(C)C(=O)c2ccccc2O1 (mixture of isomers) 0.763 unspecified
O=C(CC1CC1)N1CC(=O)N2[C@@H](CO)[C@H](c3ccc(/C=C/c4ccccc4)cc3)[C@@H]2C1 1.06 unspecified
Cc1ccc(S(=O)(=O)Nc2ccc3c(c2)C(=O)N([C@H](C)CO)C[C@@H](C)[C@H](CN(C)S(=O)(=O)c2cccs2)OCCCC[C@@H](C)O3)cc1 1.68 unspecified
